Drawing on PubChem BioAssay (NCATS), this text covers Potency and activity change, negative = inhibition for eleven compounds.

For assay [1], the system named is Zika virus NS2B-NS3 protease (unlinked complex). Put plainly: Primary screen GU Rhodamine qHTS for Zika virus inhibitors: Unlinked NS2B-NS3 protease assay (AID 1347159). Also: nearly all actives have a fitted effect of over 60% in size. Also: potency is read from the fitted curve at half-maximal effect. In short, it runs like this:
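Percent inhibition derives from the 15-min fluorescence change (ex 480, em 540 nm), normalized to no-enzyme and no-inhibitor wells. Reactions contained 25 nM NS2B-NS3 complex and 1.5 microM substrate in 10 mM Tris-HCl pH 8.0.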
For orientation: qHTS replaces the single test concentration by a dilution series.

The test system of assay [2] is Zika virus NS2B-NS3 protease. Put plainly: Primary screen GU AMC qHTS for Zika virus inhibitors (AID 1347154). Also: nearly all actives have a fitted effect of over 70% in size. A digest of the protocol:
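Unlinked Zika NS2B hydrophilic domain–NS3 protease complex at 25 nM in 10 mM Tris-HCl pH 8.0, 0.01% Tween 20, with an AMC peptide substrate. Fluorescence change (340/450 nm) over 15 min at room temperature, normalized to controls, fitted to 4-parameter Hill.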

Each structure is given as a SMILES string. Results filed as inconclusive are left out. A call without a number means that no potency is given here. Unmarked numbers belong to inactive results. Calls of active or inactive are those of the source. Calls follow the shape of the dose curve; as a rule, active = well fitted curve in the direction sought with a large enough effect; inconclusive = small, poorly fitted or top-dose-only effect, or another doubt; inactive = no such curve, though single readings can be large; an effect the other way counts as inactive or inconclusive.

Take `Cc1coc2c1C(=O)C(=O)c1c-2ccc2c1CCCC2(C)C`: the Potency in assay [1] was 22.4 µM (active).

Regarding `CC(=O)Nc1sc2c(c1-c1nc3ccccc3s1)CNC2`, the Potency result in assay [1] is “inactive”.

As to `COc1ccc2c(c1)CC[C@@H](CN(C)CC(=O)O)[C@H]2c1ccccc1`, the Potency result in assay [2] and in assay [1] was “inactive” each time.

Take `Cc1cnc(Nc2ccc(F)cc2Cl)nc1-c1c[nH]c(C(=O)N[C@H](CO)c2cccc(Cl)c2)c1`: the Potency in assay [1] was 39.8 µM (active).

For `CC1(C)CC(=O)c2c(C(F)(F)F)nn(-c3ccc(C(N)=O)c(NC4CCC(OC(=O)CN)CC4)c3)c2C1` (stereo not drawn), the Potency result in assay [2] and in assay [1] was “inactive” in each case.

Take `CCCCCCCCCC(=O)N[C@@H](Cc1c[nH]c2ccccc12)C(=O)N[C@H](CC(N)=O)C(=O)N[C@@H](CC(=O)O)C(=O)N[C@@H]1C(=O)NCC(=O)N[C@@H](CCCN)C(=O)N[C@@H](CC(=O)O)C(=O)N[C@H](C)C(=O)N[C@@H](CC(=O)O)C(=O)NCC(=O)N[C@H](CO)C(=O)N[C@@H]([C@@H](C)CC(=O)O)C(=O)N[C@@H](CC(=O)c2ccccc2N)C(=O)O[C@@H]1C`: the Potency entry in assay [2] and in assay [1] was “inactive” throughout.

With `CC(=O)c1c(C)c2cnc(Nc3ccc(N4CCNCC4)cn3)nc2n(C2CCCC2)c1=O`, in assay [2], the Potency result is “inactive”. In addition, the activity change, negative = inhibition in assay [1] was 5.34% [at 11.5 µM].

For `COc1cc2c(Nc3ccc(NC(=O)c4ccccc4)cc3)ncnc2cc1OCCCN1CCOCC1`, the Potency result in assay [2] and in assay [1] was “inactive” throughout.

On to `Clc1cccc(-c2nnnn2Cc2cccnc2)c1Cl`, for which the Potency result in assay [2] and in assay [1] was “inactive” in each case.

Turning to `CS(=O)(=O)c1ccc(-c2cnc(N)c(C(=O)Nc3ccccc3)n2)cc1`, the Potency result in assay [2] and in assay [1] was “inactive” in each case.

Consider `Nc1cccc(-c2cc3c(Oc4cccc(O)c4)ncnc3[nH]2)c1`, for which the Potency entry in assay [1] was “inactive”.
